Drawing on the supplement of paper PMC10849652, this text covers log2 fold change for 39 targets.

Targets with a hit are over-represented here; the source holds about 7,900 in all. About 0.6% of all pairs of compound and target were hits. Unmarked numbers belong to inactive results.

Sequence of UniProt O75251 (O75251 whole entry, looked up): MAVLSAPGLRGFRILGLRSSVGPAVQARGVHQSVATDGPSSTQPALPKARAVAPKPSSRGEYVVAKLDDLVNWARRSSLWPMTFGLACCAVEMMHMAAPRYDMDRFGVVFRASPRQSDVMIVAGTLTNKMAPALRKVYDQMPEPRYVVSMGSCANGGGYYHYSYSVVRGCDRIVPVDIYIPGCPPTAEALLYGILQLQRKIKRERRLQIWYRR
Sequence of UniProt Q96D46 (Q96D46 whole entry, looked up): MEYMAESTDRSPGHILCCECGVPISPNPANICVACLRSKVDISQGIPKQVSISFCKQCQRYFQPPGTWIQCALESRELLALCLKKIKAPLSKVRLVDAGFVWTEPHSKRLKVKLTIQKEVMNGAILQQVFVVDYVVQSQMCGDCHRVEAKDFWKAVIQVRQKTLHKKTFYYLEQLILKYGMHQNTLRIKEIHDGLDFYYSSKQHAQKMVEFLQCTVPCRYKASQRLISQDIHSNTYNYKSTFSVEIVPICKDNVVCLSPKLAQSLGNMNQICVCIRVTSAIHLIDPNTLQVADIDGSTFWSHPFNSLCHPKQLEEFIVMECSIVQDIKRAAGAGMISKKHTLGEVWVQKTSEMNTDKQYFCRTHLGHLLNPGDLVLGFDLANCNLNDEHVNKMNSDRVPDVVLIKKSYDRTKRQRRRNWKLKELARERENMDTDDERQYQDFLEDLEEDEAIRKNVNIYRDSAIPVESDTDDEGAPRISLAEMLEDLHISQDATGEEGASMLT
Sequence of UniProt O00217 (O00217 whole entry, looked up): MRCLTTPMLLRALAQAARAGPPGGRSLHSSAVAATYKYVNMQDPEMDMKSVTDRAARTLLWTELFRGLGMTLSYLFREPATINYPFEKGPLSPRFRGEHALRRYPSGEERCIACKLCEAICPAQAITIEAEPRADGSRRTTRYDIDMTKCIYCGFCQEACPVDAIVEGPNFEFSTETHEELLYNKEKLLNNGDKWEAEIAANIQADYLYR
Sequence of UniProt Q8N573 (Q8N573 whole entry, looked up): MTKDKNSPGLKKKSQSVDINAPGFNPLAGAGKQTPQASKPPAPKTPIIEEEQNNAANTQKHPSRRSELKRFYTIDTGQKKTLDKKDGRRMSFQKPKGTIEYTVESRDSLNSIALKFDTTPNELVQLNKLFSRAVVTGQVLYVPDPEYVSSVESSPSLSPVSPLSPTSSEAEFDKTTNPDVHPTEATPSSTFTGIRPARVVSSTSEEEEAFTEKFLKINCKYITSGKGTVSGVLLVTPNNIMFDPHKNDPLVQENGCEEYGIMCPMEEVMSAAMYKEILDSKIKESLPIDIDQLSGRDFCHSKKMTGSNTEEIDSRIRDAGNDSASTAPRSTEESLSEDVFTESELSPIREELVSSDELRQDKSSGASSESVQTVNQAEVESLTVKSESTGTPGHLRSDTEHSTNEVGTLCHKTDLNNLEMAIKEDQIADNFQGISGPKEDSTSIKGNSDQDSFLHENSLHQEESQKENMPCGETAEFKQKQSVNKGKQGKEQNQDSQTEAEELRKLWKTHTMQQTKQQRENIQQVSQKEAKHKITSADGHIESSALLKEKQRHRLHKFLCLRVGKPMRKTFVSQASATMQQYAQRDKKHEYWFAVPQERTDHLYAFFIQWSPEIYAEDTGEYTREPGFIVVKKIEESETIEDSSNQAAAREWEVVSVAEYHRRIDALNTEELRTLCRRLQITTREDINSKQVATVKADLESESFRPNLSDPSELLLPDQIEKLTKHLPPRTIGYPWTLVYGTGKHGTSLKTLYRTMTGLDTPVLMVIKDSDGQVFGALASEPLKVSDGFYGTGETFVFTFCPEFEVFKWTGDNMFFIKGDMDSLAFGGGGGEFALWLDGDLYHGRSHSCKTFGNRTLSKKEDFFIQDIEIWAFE
Sequence of UniProt Q8NI08 (Q8NI08 whole entry, looked up): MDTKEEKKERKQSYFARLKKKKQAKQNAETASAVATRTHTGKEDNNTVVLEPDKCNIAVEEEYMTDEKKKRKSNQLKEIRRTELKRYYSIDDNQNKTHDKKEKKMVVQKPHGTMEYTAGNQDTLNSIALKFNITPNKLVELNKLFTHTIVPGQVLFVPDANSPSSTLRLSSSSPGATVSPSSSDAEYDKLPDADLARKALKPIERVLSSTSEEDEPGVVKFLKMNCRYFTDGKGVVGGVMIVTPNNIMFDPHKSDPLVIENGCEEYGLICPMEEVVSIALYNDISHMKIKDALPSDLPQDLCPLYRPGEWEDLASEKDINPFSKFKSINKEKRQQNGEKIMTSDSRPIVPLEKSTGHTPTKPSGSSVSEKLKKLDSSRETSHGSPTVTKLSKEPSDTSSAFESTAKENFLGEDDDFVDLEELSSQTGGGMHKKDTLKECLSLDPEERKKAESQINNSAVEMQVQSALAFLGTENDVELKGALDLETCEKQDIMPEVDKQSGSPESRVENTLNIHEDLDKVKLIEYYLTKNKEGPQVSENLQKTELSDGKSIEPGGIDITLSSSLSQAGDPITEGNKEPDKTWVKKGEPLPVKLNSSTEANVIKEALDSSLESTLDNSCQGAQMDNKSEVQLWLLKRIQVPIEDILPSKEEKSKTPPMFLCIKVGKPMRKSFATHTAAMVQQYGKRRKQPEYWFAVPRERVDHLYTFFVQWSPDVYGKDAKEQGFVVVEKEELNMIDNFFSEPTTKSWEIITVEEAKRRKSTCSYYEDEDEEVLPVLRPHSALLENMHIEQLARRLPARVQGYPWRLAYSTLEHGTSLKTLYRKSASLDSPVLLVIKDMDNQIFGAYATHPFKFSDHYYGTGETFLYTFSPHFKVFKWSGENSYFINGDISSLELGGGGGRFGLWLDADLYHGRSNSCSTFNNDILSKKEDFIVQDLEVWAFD
Sequence of UniProt Q15003 (Q15003 whole entry, looked up): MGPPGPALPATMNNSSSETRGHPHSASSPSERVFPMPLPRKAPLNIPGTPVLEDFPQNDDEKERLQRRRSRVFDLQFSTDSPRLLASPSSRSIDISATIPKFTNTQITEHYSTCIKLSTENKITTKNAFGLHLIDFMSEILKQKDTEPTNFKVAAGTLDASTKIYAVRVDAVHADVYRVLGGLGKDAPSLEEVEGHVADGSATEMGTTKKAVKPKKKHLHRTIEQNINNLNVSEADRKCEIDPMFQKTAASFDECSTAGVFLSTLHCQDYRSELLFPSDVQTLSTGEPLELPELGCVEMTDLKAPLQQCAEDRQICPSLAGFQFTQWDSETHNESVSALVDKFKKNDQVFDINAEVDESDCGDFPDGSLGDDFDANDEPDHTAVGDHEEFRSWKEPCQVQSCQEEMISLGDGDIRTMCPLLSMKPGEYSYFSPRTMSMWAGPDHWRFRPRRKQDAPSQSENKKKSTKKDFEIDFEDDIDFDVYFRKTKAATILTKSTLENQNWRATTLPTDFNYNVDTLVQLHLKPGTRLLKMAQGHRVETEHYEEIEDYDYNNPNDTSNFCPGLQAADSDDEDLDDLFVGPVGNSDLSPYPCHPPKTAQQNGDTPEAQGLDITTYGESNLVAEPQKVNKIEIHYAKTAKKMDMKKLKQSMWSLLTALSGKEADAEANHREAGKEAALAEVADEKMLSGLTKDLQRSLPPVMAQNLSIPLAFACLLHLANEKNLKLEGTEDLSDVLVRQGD
Sequence of UniProt Q15021 (Q15021 whole entry, looked up): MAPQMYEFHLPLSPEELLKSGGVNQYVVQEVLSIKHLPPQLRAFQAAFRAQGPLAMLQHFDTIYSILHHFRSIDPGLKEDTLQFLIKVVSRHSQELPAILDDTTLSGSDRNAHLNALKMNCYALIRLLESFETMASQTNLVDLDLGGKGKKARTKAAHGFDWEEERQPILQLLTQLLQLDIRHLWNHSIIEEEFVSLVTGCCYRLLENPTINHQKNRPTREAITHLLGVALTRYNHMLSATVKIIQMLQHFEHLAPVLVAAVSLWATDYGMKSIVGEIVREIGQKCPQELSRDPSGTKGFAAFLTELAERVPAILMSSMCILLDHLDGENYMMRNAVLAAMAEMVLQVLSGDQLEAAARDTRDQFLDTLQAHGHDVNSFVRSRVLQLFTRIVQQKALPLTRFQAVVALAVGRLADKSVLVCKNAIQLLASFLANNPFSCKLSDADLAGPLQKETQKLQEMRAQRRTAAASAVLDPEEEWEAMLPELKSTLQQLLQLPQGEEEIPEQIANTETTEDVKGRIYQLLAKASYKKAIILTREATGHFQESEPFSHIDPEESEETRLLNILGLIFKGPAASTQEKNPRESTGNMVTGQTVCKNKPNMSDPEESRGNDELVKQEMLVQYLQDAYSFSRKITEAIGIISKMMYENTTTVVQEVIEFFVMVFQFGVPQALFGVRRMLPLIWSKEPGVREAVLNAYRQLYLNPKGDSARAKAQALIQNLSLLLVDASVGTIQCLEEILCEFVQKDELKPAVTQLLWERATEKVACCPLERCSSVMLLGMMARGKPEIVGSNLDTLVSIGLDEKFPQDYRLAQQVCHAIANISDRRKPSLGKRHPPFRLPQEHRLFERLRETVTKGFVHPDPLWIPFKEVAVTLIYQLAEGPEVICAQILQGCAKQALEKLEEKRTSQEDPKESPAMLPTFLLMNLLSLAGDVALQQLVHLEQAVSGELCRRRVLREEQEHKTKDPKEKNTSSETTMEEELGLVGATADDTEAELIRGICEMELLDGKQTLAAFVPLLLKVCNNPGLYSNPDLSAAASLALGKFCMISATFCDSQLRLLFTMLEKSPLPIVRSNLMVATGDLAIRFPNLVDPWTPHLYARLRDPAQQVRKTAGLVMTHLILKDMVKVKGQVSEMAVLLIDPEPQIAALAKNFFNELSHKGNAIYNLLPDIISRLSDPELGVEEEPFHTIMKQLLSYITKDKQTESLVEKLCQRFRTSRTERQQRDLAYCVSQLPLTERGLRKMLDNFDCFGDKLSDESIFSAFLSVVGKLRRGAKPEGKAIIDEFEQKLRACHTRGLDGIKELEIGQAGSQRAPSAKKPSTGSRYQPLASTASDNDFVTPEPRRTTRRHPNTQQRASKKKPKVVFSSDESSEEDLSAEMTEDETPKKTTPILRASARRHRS
Sequence of UniProt Q9UI09 (Q9UI09 whole entry, looked up): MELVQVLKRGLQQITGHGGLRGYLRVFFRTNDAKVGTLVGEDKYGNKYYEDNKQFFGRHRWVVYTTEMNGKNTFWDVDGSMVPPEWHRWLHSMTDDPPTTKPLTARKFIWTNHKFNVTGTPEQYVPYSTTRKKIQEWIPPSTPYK

Compound in the test: CCN(CCCOc1ccc2c(Nc3cc(CC(=O)Nc4cccc(F)c4)[nH]n3)ncnc2c1)CCOP(=O)(O)O [barasertib]
As to the kind of experiment: log2 fold change, soluble protein after heating vs DMSO (PISA); higher = thermal stabilisation; K562 cells, 10 uM, 30 min; active = over 0.2 and 3.5 SD of the protein, either way, in both replicates (recomputed). The method in brief: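 K562 cells at 2×10^6 cells/mL were given 10 μM compound for 30 min. Aliquots then went through 3 min of heating across 48°C-58°C, were pooled, and were extracted in PBS with 0.5% NP-40 at 4°C, and the supernatant after 21,000xg for 90 min was quantified by TMTpro 16plex LC-MS/MS with channel sums equalised. Thermal stability relative to control samples, from duplicates, is given as log2 fold change.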
As to NUDT21 (UniProt O43809), the log2 fold change was -0.023.

Consider NUCKS1 (UniProt Q9H1E3), for which the log2 fold change was 0.008.

Turning to NUDT1 (UniProt P36639), the log2 fold change was -0.03.

On to MRPS2 (UniProt Q9Y399), for which the log2 fold change is -0.031.

Turning to NDUFA12 (UniProt Q9UI09), the log2 fold change is 0.056.

Take OGFR (UniProt Q9NZT2): the log2 fold change is 0.125.

Take NIBAN1 (UniProt Q9BZQ8): the log2 fold change is 0.063.

Take NSMCE4A (UniProt Q9NXX6): the log2 fold change was 0.196.

Turning to MUL1 (UniProt Q969V5), the log2 fold change was 0.005.

Regarding NDUFS7 (UniProt O75251), the log2 fold change is 0.016.

As to OTULIN (UniProt Q96BN8), the log2 fold change is 0.105.

With MOV10 (UniProt Q9HCE1), the log2 fold change was -0.05.

Consider NCAPH (UniProt Q15003), for which the log2 fold change is 0.042.

With NOP56 (UniProt O00567), the log2 fold change is -0.076.

Regarding OTUD4 (UniProt Q01804), the log2 fold change was -0.083.

Consider NA, A0A096LPI6, for which the log2 fold change is -0.003.

On to MSH6 (UniProt P52701), for which the log2 fold change is 0.171.

For the target NCAPD2 (UniProt Q15021), the log2 fold change is 0.03.

Take NCOA7 (UniProt Q8NI08): the log2 fold change is 0.009.

On to NDUFA6 (UniProt P56556), for which the log2 fold change is 0.035.

Take NME7 (UniProt Q9Y5B8): the log2 fold change is 0.042.

As for NFATC2IP (UniProt Q8NCF5), the log2 fold change is 0.124.

As for MMS19 isoform 8 (UniProt Q96T76), the log2 fold change is 0.063.

Take NMT2 (UniProt O60551): the log2 fold change was 0.

In the case of MRPS12 (UniProt O15235), the log2 fold change is -0.054.

For the target MRPS31 (UniProt Q92665), the log2 fold change was -0.007.

On to NMD3 (UniProt Q96D46), for which the log2 fold change was 0.015.

For NAP1L1 (UniProt P55209), the log2 fold change is 0.061.

In the case of NACC1 (UniProt Q96RE7), the log2 fold change was 0.115.

On to NCK1 (UniProt P16333), for which the log2 fold change is 0.189.

As for OXR1 (UniProt Q8N573), the log2 fold change is 0.027.

Regarding MIS12 (UniProt Q9H081), the log2 fold change was 0.049.

Take NDUFS8 (UniProt O00217): the log2 fold change was -0.004.

In the case of PAK1 isoform 2 (UniProt Q13153), the log2 fold change was -0.001.

In the case of NFATC3 (UniProt Q12968), the log2 fold change was 0.019.

NOP2 isoform 4 (UniProt P46087): the log2 fold change is -0.223.

As to NUP98 (UniProt P52948), the log2 fold change is 0.037.

In the case of OXSM (UniProt Q9NWU1), the log2 fold change was -0.034.

For NBN (UniProt O60934), the log2 fold change was 0.022.
